Reference: paper PMC12820563, “FoxP3 forms a head-to-head dimer in vivo and stabilizes its multimerization on adjacent microsatellites”
Whole data set: some 16,000 sequences, median “rpm ratio (pull-down/input)” near 0.5, cut for the highest 2% near 5.5. The entries come from a sample that favours the highest values as a whole.

The sequences below were run against T1, MBP-FoxP3dN (Mus musculus, UniProt Q99JB6 188-423) (assay: PD-seq (MBP pull-down with sequencing); 20 mM Tris-HCl pH 7.5, 100 mM NaCl, 1.5 mM MgCl2, 0.4 uM protein, 0.1 uM dsDNA library, 30 min, room temperature, amylose pull-down; high values mean tight binding). Settings: protein: recombinant; tags: His6-MBP; chain copies: 2; dsDNA, one strand shown.
T1 sequence: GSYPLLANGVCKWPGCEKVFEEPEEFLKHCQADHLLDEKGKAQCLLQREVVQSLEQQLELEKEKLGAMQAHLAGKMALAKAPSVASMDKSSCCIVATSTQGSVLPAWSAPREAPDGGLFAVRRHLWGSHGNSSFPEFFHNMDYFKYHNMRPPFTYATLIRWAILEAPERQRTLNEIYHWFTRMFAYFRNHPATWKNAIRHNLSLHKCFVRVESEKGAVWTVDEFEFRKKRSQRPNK
Summary of the method: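 A fragment of mouse FoxP3 or FoxP1 without its N-terminus, carrying a His6-MBP tag and produced in E. coli, was combined at 0.4 µM with a 0.1 µM degenerate double-stranded DNA library filled in with Klenow. The mixture sat for 30 min at room temperature in Tris pH 7.5 buffer containing NaCl and MgCl2. Protein–DNA complexes were captured on amylose resin, washed three times, and the DNA was freed with proteinase K, barcoded by PCR and sequenced on Illumina. Binding is expressed as reads-per-million enrichment of pull-down over input, with replicates pooled.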

Point of comparison: “GATGATTGTTCTCCCAGCTGATGAATTGCTTTTGTCGAGTAAACAAATTTTCCTAATCTTTCTGTTCAAGCGCCATCTAC”, binding signal 1.51 RPM ratio (pull-down/input). Against it:
- GATGATTGTTCTCCCAGCTGATGAATTCTAAACTTCGAGTAAACAAATTTTCCTAATCTTTCTGTTCAAGCGCCATCTAC — lower, 0.381 RPM ratio (pull-down/input)
- GATGATTGTTCTCCCAGCTGATGAATTTCCATTTTCGAGTAAACAAATTTTCCTAATCTTTCTGTTCAAGCGCCATCTAC — lower, 0.295 RPM ratio (pull-down/input)
- GATGATTGTTCTCCCAGCTGATGAATTAACATAATCGAGTAAACAAATTTTCCTAATCTTTCTGTTCAAGCGCCATCTAC — lower, 0.409 RPM ratio (pull-down/input)
- GATGATTGTTCTCCCAGCTGATGAATTTGCTTGGTCGAGTAAACAAATTTTCCTAATCTTTCTGTTCAAGCGCCATCTAC — higher, 5.74 RPM ratio (pull-down/input)
- GATGATTGTTCTCCCAGCTGATGAATTTTGCTTGTCGAGTAAACAAATTTTCCTAATCTTTCTGTTCAAGCGCCATCTAC — higher, 5.89 RPM ratio (pull-down/input)
- GATGATTGTTCTCCCAGCTGATGAATTCTTGCTGTCGAGTAAACAAATTTTCCTAATCTTTCTGTTCAAGCGCCATCTAC — lower, 0.508 RPM ratio (pull-down/input)
- GATGATTGTTCTCCCAGCTGATGAATTGCTTTGGTCGAGTAAACAAATTTTCCTAATCTTTCTGTTCAAGCGCCATCTAC — lower, 1.08 RPM ratio (pull-down/input)
- GATGATTGTTCTCCCAGCTGATGAATTGCTTGGGTCGAGTAAACAAATTTTCCTAATCTTTCTGTTCAAGCGCCATCTAC — lower, 0.775 RPM ratio (pull-down/input)
- GATGATTGTTCTCCCAGCTGATGAATTGCTTCTGTCGAGTAAACAAATTTTCCTAATCTTTCTGTTCAAGCGCCATCTAC — lower, 0.468 RPM ratio (pull-down/input)
- GATGATTGTTCTCCCAGCTGATGAATTGTGCTTGTCGAGTAAACAAATTTTCCTAATCTTTCTGTTCAAGCGCCATCTAC — higher, 5.16 RPM ratio (pull-down/input)
- GATGATTGTTCTCCCAGCTGATGAATTTGCTTTGTCGAGTAAACAAATTTTCCTAATCTTTCTGTTCAAGCGCCATCTAC — higher, 6.34 RPM ratio (pull-down/input)
- GATGATTGTTCTCCCAGCTGATGAATTGCGTATTTCGAGTAAACAAATTTTCCTAATCTTTCTGTTCAAGCGCCATCTAC — higher, 3.53 RPM ratio (pull-down/input)
- GATGATTGTTCTCCCAGCTGATGAATTGCTAAAATCGAGTAAACAAATTTTCCTAATCTTTCTGTTCAAGCGCCATCTAC — lower, 0.394 RPM ratio (pull-down/input)
- GATGATTGTTCTCCCAGCTGATGAATTTTACGATTCGAGTAAACAAATTTTCCTAATCTTTCTGTTCAAGCGCCATCTAC — lower, 0.308 RPM ratio (pull-down/input)
- GATGATTGTTCTCCCAGCTGATGAATTGTAAAGATCGAGTAAACAAATTTTCCTAATCTTTCTGTTCAAGCGCCATCTAC — lower, 0.29 RPM ratio (pull-down/input)
- GATGATTGTTCTCCCAGCTGATGAATTACAGCCGTCGAGTAAACAAATTTTCCTAATCTTTCTGTTCAAGCGCCATCTAC — lower, 0.412 RPM ratio (pull-down/input)
- GATGATTGTTCTCCCAGCTGATGAATTTTGACGTTCGAGTAAACAAATTTTCCTAATCTTTCTGTTCAAGCGCCATCTAC — lower, 0.933 RPM ratio (pull-down/input)
- GATGATTGTTCTCCCAGCTGATGAATTACGATCATCGAGTAAACAAATTTTCCTAATCTTTCTGTTCAAGCGCCATCTAC — lower, 0.571 RPM ratio (pull-down/input)
- GATGATTGTTCTCCCAGCTGATGAATTCTGCATCTCGAGTAAACAAATTTTCCTAATCTTTCTGTTCAAGCGCCATCTAC — higher, 6.75 RPM ratio (pull-down/input)
- GATGATTGTTCTCCCAGCTGATGAATTCTGCATTTCGAGTAAACAAATTTTCCTAATCTTTCTGTTCAAGCGCCATCTAC — higher, 6.51 RPM ratio (pull-down/input)
- GATGATTGTTCTCCCAGCTGATGAATTCTGCAGCTCGAGTAAACAAATTTTCCTAATCTTTCTGTTCAAGCGCCATCTAC — higher, 2.66 RPM ratio (pull-down/input)
- GATGATTGTTCTCCCAGCTGATGAATTACTGCATTCGAGTAAACAAATTTTCCTAATCTTTCTGTTCAAGCGCCATCTAC — higher, 6.01 RPM ratio (pull-down/input)
- GATGATTGTTCTCCCAGCTGATGAATTCTGCTGTTCGAGTAAACAAATTTTCCTAATCTTTCTGTTCAAGCGCCATCTAC — higher, 3.41 RPM ratio (pull-down/input)
- GATGATTGTTCTCCCAGCTGATGAATTGCTGAATTCGAGTAAACAAATTTTCCTAATCTTTCTGTTCAAGCGCCATCTAC — lower, 0.916 RPM ratio (pull-down/input)
- GATGATTGTTCTCCCAGCTGATGAATTACTGATTTCGAGTAAACAAATTTTCCTAATCTTTCTGTTCAAGCGCCATCTAC — lower, 0.523 RPM ratio (pull-down/input)
- GATGATTGTTCTCCCAGCTGATGAATTACTGAATTCGAGTAAACAAATTTTCCTAATCTTTCTGTTCAAGCGCCATCTAC — lower, 0.586 RPM ratio (pull-down/input)
- GATGATTGTTCTCCCAGCTGATGAATTGCTGCATTCGAGTAAACAAATTTTCCTAATCTTTCTGTTCAAGCGCCATCTAC — higher, 6.8 RPM ratio (pull-down/input)
- GATGATTGTTCTCCCAGCTGATGAATTCTCTGCATCGAGTAAACAAATTTTCCTAATCTTTCTGTTCAAGCGCCATCTAC — lower, 0.793 RPM ratio (pull-down/input)
- GATGATTGTTCTCCCAGCTGATGAATTCGCATGATCGAGTAAACAAATTTTCCTAATCTTTCTGTTCAAGCGCCATCTAC — lower, 0.877 RPM ratio (pull-down/input)
- GATGATTGTTCTCCCAGCTGATGAATTCTGCGGGTCGAGTAAACAAATTTTCCTAATCTTTCTGTTCAAGCGCCATCTAC — lower, 0.928 RPM ratio (pull-down/input)
- GATGATTGTTCTCCCAGCTGATGAATTAGTCCGTTCGAGTAAACAAATTTTCCTAATCTTTCTGTTCAAGCGCCATCTAC — lower, 0.434 RPM ratio (pull-down/input)
- GATGATTGTTCTCCCAGCTGATGAATTCATGAAATCGAGTAAACAAATTTTCCTAATCTTTCTGTTCAAGCGCCATCTAC — lower, 0.289 RPM ratio (pull-down/input)
- GATGATTGTTCTCCCAGCTGATGAATTAAACCTTTCGAGTAAACAAATTTTCCTAATCTTTCTGTTCAAGCGCCATCTAC — lower, 0.318 RPM ratio (pull-down/input)
- GATGATTGTTCTCCCAGCTGATGAATTATTCTGCTCGAGTAAACAAATTTTCCTAATCTTTCTGTTCAAGCGCCATCTAC — lower, 0.328 RPM ratio (pull-down/input)
